The nature of assay [1]: NCI Yeast Anticancer Drug Screen. Data for the rad50 strain (AID 155).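 Note: 0% = growth of vehicle-only cultures of the same strain.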 Particulars: S. cerevisiae rad50 strain growth inhibition; at 50.0 µM; hits give high values. Summed up:
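Readout: growth inhibition relative to vehicle-treated cultures. Compound exposure was carried out in a genetically defined yeast strain deficient in DNA damage repair.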

A short description of assay [2]: NCI Yeast Anticancer Drug Screen. Data for the mec2-1 strain (AID 157). The conditions noted are these: S. cerevisiae mec2-1 strain, at 50.0 µM, hits give high values. Summed up:
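Each compound was tested on mec2-1 yeast, a strain altered in DNA damage repair or cell cycle control. Growth inhibition is reported relative to vehicle.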

A short description of assay [3]: NCI Yeast Anticancer Drug Screen. Data for the sgs1 mgt1 strain (AID 161).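 Note: 0% = growth of cultures given vehicle only.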 The conditions noted are these: S. cerevisiae sgs1 mgt1 strain, at 50.0 µM, hits give high values. An outline of the steps: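 Test agents were incubated with a DNA-repair-mutant yeast strain. Growth was then read and compared against vehicle-treated controls.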
The nature of assay [4]: NCI Yeast Anticancer Drug Screen. Data for the cln2 rad14 strain (AID 165).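 Note: 0% = growth equal to vehicle treated cultures.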 The conditions noted are these: S. cerevisiae cln2 rad14 strain, at 50.0 µM, hits give high values. An outline of the steps: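 Test compounds were added to cln2 rad14 yeast cultures; inhibition of growth was then determined by comparison with vehicle treatment.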
A short description of assay [5]: NCI Yeast Anticancer Drug Screen. Data for the bub3 strain (AID 167). The conditions noted are these: S. cerevisiae bub3 mutant strain, at 50.0 µM, hits give high values. An outline of the steps: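 Readout: yeast growth inhibition, expressed relative to vehicle-only wells. The test organism is a mutant strain from a panel with lesions in DNA repair or checkpoint genes.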

A short description of assay [6]: NCI Yeast Anticancer Drug Screen. Data for the mlh1 rad18 strain (AID 175). Particulars: S. cerevisiae mlh1 rad18 strain growth inhibition; at 50.0 µM; hits give high values. Summed up: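 Inhibition values reflect reduced growth of mutant yeast versus vehicle-treated controls following compound exposure; the mutations affect DNA damage repair.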

This is part of a sample that, as a whole, favours compounds with a hit. Of some 79,000 tested, about 15% had one in any assay. Values without a mark were called inactive. Calls of active or inactive are those of the source. Cut-off read from the data, not from the text of the source: active = growth inhibition above about 70%; inactive = the rest.

As for `CCOc1ccccc1NC(=O)CC(C)=O`, the growth inhibition was 14.3% in assay [1]; 20.6% in assay [2]; 22.2% in assay [3]; 1.9% in assay [4]; 33.3% in assay [5]; 10.4% in assay [6].

As for `CC1(CCl)Nc2ccccc2C(=O)N1c1ccc(F)cc1` (stereo unspecified), the growth inhibition in assay [1] is -7.55%; in assay [2], -21.9%; in assay [3] it was -0.9%; in assay [4], 1.4%; in assay [5] it was 14.6%; in assay [6], -3.35%.

On to `CC(C)Cc1ccc(OC(=O)Nc2ccccc2)cc1`, for which the growth inhibition in assay [1] was -7.5%; in assay [2], -1.6%; in assay [3] it was -2.9%; in assay [4], -3.4%; in assay [5] it was -13.5%; in assay [6] it was 2.05%.

With `COC(=O)c1ccccc1C1CN=NC12Cc1c(C)cccc1C2=O` (stereo unspecified), the growth inhibition in assay [1] was -2.25%; in assay [2], 6%; in assay [3], -5%; in assay [4], -7.1%; in assay [5], 13.8%; in assay [6], -13.7%.

For `O=C(NNC(=O)c1ccc2ccccc2c1)c1ccc(Cl)c(Cl)c1`, the growth inhibition in assay [1] was -13.3%; in assay [2], -23.3%; in assay [3], -2.65%; in assay [4] it was 17.1%; in assay [5], -5.25%; in assay [6], -14.1%.

As to `COC(=O)C(Cc1c[nH]c2ccccc12)NP(=O)(O)OCC1OC(n2cc(F)c(=O)[nH]c2=O)CC1O` (stereo unspecified), the growth inhibition was -31.4% in assay [1]; -17.1% in assay [2]; -38.5% in assay [3]; -9.2% in assay [4]; -24.7% in assay [5]; -16.1% in assay [6].

Turning to `Cc1cc(C)n(-c2nc(C)c(CCO)c(=O)[nH]2)n1`, the growth inhibition is -6.45% in assay [1]; -14.6% in assay [2]; -6.4% in assay [3]; 15.7% in assay [4]; -41.4% in assay [5]; -9.1% in assay [6].

In the case of `CN1C(=O)CC(NC(=O)CNC(=O)c2ccccc2)C1=O` (stereo unspecified), the growth inhibition was 19.5% in assay [1]; 16% in assay [2]; 23.1% in assay [3]; 21.1% in assay [4]; 2.7% in assay [5]; 29.4% in assay [6].

Consider `c1ccc(-c2nc3ccccc3n2CCc2ccncc2)nc1`, for which the growth inhibition in assay [1] is 11%; in assay [2], 10.4%; in assay [3], 14%; in assay [4] it was -14%; in assay [5] it was 3.2%; in assay [6], 20.9%.

`Cn1c(/N=C(/N)N=C(N)N)cc(=O)n(C)c1=O`: the growth inhibition is 12.8% in assay [1]; 5.45% in assay [2]; 20.3% in assay [3]; 34.7% in assay [4]; 29.6% in assay [5]; 21.8% in assay [6].

As for `Fc1ccc(-c2cc(-c3cc(-c4ccc(F)cc4)n[nH]3)[nH]n2)cc1`, the growth inhibition in assay [1] was 20.6%; in assay [2], 9.2%; in assay [3], 25.9%; in assay [4], 6.6%; in assay [5], 9.4%; in assay [6] it was 32.1%.

`C1=Cc2ccccc2/C1=C\C=C\c1ccccc1`: the growth inhibition in assay [1] is 19.1%; in assay [2] it was 8.75%; in assay [3], -2.35%; in assay [4], -11.4%; in assay [5] it was 2.8%; in assay [6], 18.1%.

Take `Cc1nc(N)c2nc(SC(C)C)c(N)nc2n1`: the growth inhibition in assay [1] is 2.85%; in assay [2] it was -6.55%; in assay [3], 0.45%; in assay [4] it was -31.2%; in assay [5], -20.9%; in assay [6], 17.2%.

Take `Cc1c(O)ccc2c(O)c(NC(=O)c3ccc4c(c3)CCC(C)(C)O4)c(=O)oc12`: the growth inhibition in assay [1] is 4.95%; in assay [2] it was -22.9%; in assay [3], 7.95%; in assay [4], -95.5%; in assay [5], -21.5%; in assay [6], 21.1%.

Regarding `COC(=O)C1OC(n2ccc(=O)[nH]c2=O)C(OC(C)=O)C(OC(C)=O)C1OC(C)=O` (stereo unspecified), the growth inhibition in assay [1] is 2.2%; in assay [2] it was -3.4%; in assay [3] it was -1.3%; in assay [4], -9.55%; in assay [5] it was 1.45%; in assay [6] it was 6.6%.

With `CC1(C)OCC2OC(n3cnc4c(N)nc(Cl)nc43)C(OS(C)(=O)=O)C2O1` (stereo unspecified), the growth inhibition in assay [1] was 3.75%; in assay [2] it was 16.9%; in assay [3], -13.2%; in assay [4], 8.7%; in assay [5], 4.15%; in assay [6] it was 30%.

Regarding `Cc1cc([N+](=O)[O-])ccc1NS(=O)(=O)c1ccccc1`, the growth inhibition in assay [1] was 24.9%; in assay [2], 39.5%; in assay [3] it was 42.9%; in assay [4] it was 15.5%; in assay [5], 18.1%; in assay [6] it was 36.6%.

Take `Cc1ccc[n+](CCCCCCCC[n+]2cccc(C)c2)c1`: the growth inhibition in assay [1] is 54.7%; in assay [2], 2.7%; in assay [3] it was 44.4%; in assay [4], -2.25%; in assay [5], 3.4%; in assay [6] it was 33.2%.

In the case of `CC(C)=CCCC(C)C1CCC2C3CC=C4CC(O)CCC4(C)C3CCC12C` (stereo unspecified), the growth inhibition in assay [1] is 34.5%; in assay [2], 45%; in assay [3], 48.2%; in assay [4], 34.4%; in assay [5], 12.9%; in assay [6], 72.3% (active).

`CC(=O)OCC(OC(C)=O)C(OC(C)=O)C(OC(C)=O)C(O)CO` (stereo unspecified): the growth inhibition was -0.55% in assay [1]; 18.8% in assay [2]; 15.4% in assay [3]; -6% in assay [4]; 24.6% in assay [5]; -4.45% in assay [6].

With `O=C(O)c1cccc([N+](=O)[O-])c1Nc1cccc(C(F)(F)F)c1`, the growth inhibition in assay [1] is 21.4%; in assay [2], 32.5%; in assay [3] it was 32.5%; in assay [4], 29.3%; in assay [5] it was 27.1%; in assay [6] it was 0.25%.

The record behind these values is PubChem BioAssay (NCI).
